Data as given in PubChem BioAssay AID2410 (Southern Research Specialized Biocontainment Screening …, 2010).
Hit rate of the full screen: of about 2,500 compounds, about 2,100 (84%) were called active.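 Rule for the calls: active = toxic compounds, whose cell viability fell below 70% of untreated control cells; inactive = the rest.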 So high a share suggests a set chosen from earlier hits. Not all results are given here. Entries with a potency or affinity are not part of this list.

Assay: HEp-2 cell cytotoxicity, dose response, cytotoxicity control for RSV inhibitor project, HTS (AID 2410);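 note: cells exposed to compound for six days before readout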
Details: HEp-2 viability, luminescence, cytotoxicity counter-screen; series mostly up to 50 µM

| SMILES | outcome |
| --- | --- |
| Cn1c(=NC(=O)C2CC2)sc2cc(F)cc(F)c21 | inactive |
| COC(=O)c1ccc2[nH]ccc2c1 | inactive |
| CC1CCCN(C(=O)CCNS(=O)(=O)c2ccc(Br)cc2)C1 (centres undefined) | inactive |
| c1coc(-c2nn3c(Cn4nnc5ccccc54)nnc3s2)c1 | inactive |
| c1ccc(-c2nn3c(Cn4nnc5ccccc54)nnc3s2)cc1 | inactive |
| Cc1c(Cc2ccccc2)c(=O)oc2cc(O)cc(O)c12 | inactive |
| CCOC(=O)Cc1c(C)c2ccc(N(CC)CC)cc2oc1=O | inactive |
| CNc1oc(/C=C/c2cccc(OC)c2)nc1C#N | inactive |
| N#Cc1c(N2CCOCC2)nsc1-c1ccc(C(F)(F)F)cc1 | inactive |
| Cc1ccc(-c2nc3cc(N)ccc3o2)cc1Br | inactive |
| COC(=O)c1sccc1NC(=O)c1ccccc1F | inactive |
| O=C(NCCN1CCN(C(=O)C(c2ccccc2)c2ccccc2)CC1)C(=O)Nc1ccccc1 | inactive |
| COc1cc(N)c(Cl)cc1NC(=O)c1ccccc1 | inactive |
| Cc1nn2c(N)c(C#N)cnc2c1-c1ccccc1 | inactive |
| Cc1ccc(Nc2nc(N)c([N+](=O)[O-])c(N3CCOCC3)n2)cc1C | inactive |
| C[C@@H]1CN(C(=O)c2nc3ccc(Cl)cn3c2CN2CCc3sccc3C2)C[C@H](C)O1 | inactive |
| CN(CC(=O)NCc1ccc(F)cc1)S(=O)(=O)c1cccc2nsnc12 | inactive |
| CCN(c1ccccc1)S(=O)(=O)c1ccc(Cl)c(NC(=O)c2ccc(=O)[nH]n2)c1 | inactive |
| CSc1ncc(Cl)c(C(=O)Nc2ccccc2Br)n1 | inactive |
| C/C(N)=C(/C#N)C(=O)COC(=O)c1ccncc1 | inactive |
| C=CCC1(C#N)C(=S)NC(C)=C(C(=O)OCC)C1c1ccccc1 (centres undefined) | inactive |
| CNC(=S)N/N=C(\C)c1ccc(-n2ccnc2)cc1 | inactive |
| Cc1ccc(-n2c(-c3cccnc3)n[nH]c2=S)c(C)c1 | inactive |

| SMILES | outcome |
| --- | --- |
| COc1cc(-c2nc3c(c(C)nn3-c3ccccc3)c3cc(OC)c(OC)cc23)ccc1O | inactive |
| COc1ccc(/C=C/C(=O)NCc2nc3ccccc3[nH]2)cc1OC | inactive |
| CC(C(=O)NCCc1ccc(Cl)cc1)n1c(=O)c2cccn2c2cccnc21 (centres undefined) | inactive |
| O=[N+]([O-])c1ccc(N/N=C/c2cccnc2)cc1 | inactive |
| COc1ccc(C2Nc3cc(OC)ccc3-n3cccc32)cc1 (centres undefined) | inactive |
| COc1ccc(-c2cc(C(=O)Nc3nc4c(C)cccc4s3)c3ccccc3n2)cc1OC | inactive |
| CCCNC(=O)N1CCN(c2nc(C(C)C)c3c(c2C#N)CC(C)(C)OC3)CC1 | inactive |
| Cc1cccc2nc(COc3ccc(Cl)c4cccnc34)cn12 | inactive |
| CC(C)(C)N1C(=O)[C@H]2[C@@H](c3ccc(Br)cc3)N3C(=O)N(c4cccc(Cl)c4)C(=O)[C@@]3(Cc3ccccc3)[C@H]2C1=O | inactive |
| O=C1[C@H]2[C@@H](c3ccc(F)cc3)N3C(=O)N(c4ccc(Br)cc4)C(=O)[C@@]3(Cc3ccc(Cl)cc3)[C@H]2C(=O)N1C1CCCCC1 | inactive |
| O=C1[C@H]2[C@@H](c3ccc(Cl)cc3)N3C(=O)N(c4cccc(Br)c4)C(=O)[C@@]3(Cc3ccc(Cl)cc3)[C@H]2C(=O)N1C1CCCCC1 | inactive |
| O=c1c2ccccc2oc2ccc(-c3ccc4[nH]ccc4c3)cc12 | inactive |
| COc1ccc2oc(-c3ccco3)cc(=O)c2c1 | inactive |
| O=C1C2CCCN2c2ccc(S(=O)(=O)N3CCOCC3)cc2N1Cc1ccccc1F (centres undefined) | inactive |
| O=C(c1ccc(F)cc1)N1CCN2C(=O)c3ccccc3C12c1ccccc1 (centres undefined) | inactive |
| Nc1ccc(Cl)c[n+]1Cc1cccc2cccnc12 | inactive |
| N#C/C(=C\c1ccncc1)c1nc2c(s1)CCCC2 | inactive |
| COc1ccc2ccc(=O)oc2c1 | inactive |
| Cc1c(CC(=O)N2CCN(C(=O)C3COc4ccccc4O3)CC2)c(=O)oc2cc(O)cc(O)c12 (centres undefined) | inactive |
| Cc1cc(S(=O)(=O)N2CCCC2)ccc1OCC(=O)Nc1ccccc1 | inactive |
| CC(=O)c1ccc2c(ccc3ccccc32)c1 | inactive |
| COCCCNC(=O)c1ccc(Cn2c(=O)c3ccccc3n(Cc3ccc(C)cc3)c2=O)cc1 | inactive |
| CC(=O)c1c(C)nc(-c2ccc(Cl)cc2)nc1N=CN(C)C | inactive |

| SMILES | outcome |
| --- | --- |
| O=C1c2ccccc2C(Nc2cccnc2)N1Cc1ccc2c(c1)OCO2 (centres undefined) | inactive |
| Cc1ccc2[nH]c(=O)c(COC(=O)c3ccccn3)cc2c1 | inactive |
| COc1ccc(NC(=O)C2(c3ccc(NC(=O)c4ccc(OC)cc4)cc3)CCCC2)cc1 | inactive |
| Nc1nnnn1/N=C/c1ccc(O)cc1 | inactive |
| COCCn1c(-c2ccc(Cl)cc2Cl)nc2c(c(=O)c3ccccc3n2C)c1=O | inactive |
| CCCCCC(=O)Nc1nc(C)c(-c2csc(Nc3cc(Cl)ccc3OC)n2)s1 | inactive |
| O=C(NC(C(=O)N/N=C/c1cccnc1)c1n[nH]c(=O)c2ccccc12)c1ccccc1 (centres undefined) | inactive |
| O=C(NCCSCc1c(F)cccc1Cl)Nc1ccccc1 | inactive |
| Cc1nc2cc(Cl)c(Cl)cc2n1-c1ccccn1 | inactive |
| Cc1ccc([N+](=O)[O-])cc1S(=O)(=O)Nc1cccc(-c2ccc(N3CCOCC3)nn2)c1 | inactive |
| Cc1c(-c2nc(N)nc(Nc3ccc(F)cc3)n2)oc2ccccc12 | inactive |
| COC(=O)c1ccc(Nc2nnc(-c3ccc(C)c(S(=O)(=O)NCC4CCCO4)c3)c3ccccc23)cc1 (centres undefined) | inactive |
| CCCc1cc(-n2cnc3ccccc32)n2c(nc3ccccc32)c1C#N | inactive |
| O=C(CSc1nc2ccccc2c2nc3ccccc3n12)NCc1ccco1 | inactive |
| Cc1ccc2cc3cc(C(=O)N4CCCCCC4)oc3nc2c1 | inactive |
| Cc1sc(=NC(=O)c2ccco2)n(C)c1-c1ccc(Cl)cc1 | inactive |
| Cn1cc(C(N)=O)c2ccccc21 | inactive |
| Cc1ccc(C)c(NC(=O)CSc2nc3c(oc4ccccc43)c(=O)n2-c2ccccc2)c1 | inactive |
| O=C(Nc1ccon1)c1sc2cc(F)ccc2c1Cl | inactive |
| Cc1ccc(/C=N\NC(=O)C2CN(S(=O)(=O)c3ccccc3)CCN2S(=O)(=O)c2ccccc2)cc1 (centres undefined) | inactive |
| C/C(N)=C(/C#N)C(=O)CSc1ncnc2ccccc12 | inactive |
| C/C(N)=C(/C#N)C(=O)CSc1cc(C)c2cc(C)cc(C)c2n1 | inactive |
| COc1ccc(CN2C(=O)c3cccnc3C2Nc2ccc(OC)c(Cl)c2)cc1 (centres undefined) | inactive |
